Laboratory results from paper PMC5540273 (PLoS ONE, 2017).

System: FGR
Details: concentration: 1 μM, replicates: in singlicate; n = 1
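Note: KINOMEscan kinase panel screen.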

Row | SMILES | %Inh [%]
1 | Fc1ccc(-c2ncn(C3CCNCC3)c2-c2ccnc(Oc3ccc(-c4ccccc4)cc3)n2)cc1 [SB-245391] | 17
2 | Cn1cc(-c2ccc3c(c2)CCN3C(=O)Cc2cccc(F)c2)c2c(N)ncnc21 [GSK2603358] | 46
3 | COc1cc(Nc2nccc(N3CCC(NC(=O)c4cc5ccccc5s4)C3)n2)cc(OC)c1OC (centres unmarked) [GSK1379760] | 23
4 | CC(=O)N1CCN(c2ccc(Nc3nccc(-c4sc(C(C)C)nc4-c4cccc(NS(=O)(=O)c5cccc(Cl)c5)c4)n3)cn2)CC1 [GSK1660437] | 78
5 | COc1cc(Nc2ncc3c(C)nc(-c4cc5ccccc5[nH]4)n3n2)cc(OC)c1OC [GW869516] | 40
6 | CN1CCN(Cc2cccc(-c3ccc4c(Nc5ccc(Oc6ccccc6)cc5)ccnc4c3)c2)CC1 [GW578342] | 92.4
7 | Nc1ncc(-c2ccc3nccc(-c4ccncc4)c3c2)cc1S(=O)(=O)N1CCOCC1 [GSK1627798] | 24
8 | CN(C)S(=O)(=O)c1cc(-c2ccc3nccc(-c4cccc(S(N)(=O)=O)c4)c3c2)cnc1N [GSK1669921] | 22
9 | CCn1c(-c2nonc2N)nc2c(C#CC(C)(C)O)ncc(OCCCCN)c21.O=C(O)C(F)(F)F.O=C(O)C(F)(F)F [GSK507274] | 33
10 | Cc1ccc(C)c(NC(=O)NC2CCN(c3ccnc(Nc4ccc(F)cc4)n3)C2)c1 (centres unmarked) [GSK1379720] | 24

System: FLT1
Details: concentration: 1 μM, replicates: in singlicate; n = 1

Row | SMILES | %Inh [%]
11 | Cn1cc(-c2[nH]c3cc(NC(=O)[C@H](N)C4CCCCC4)cc4c3c2C=NNC4=O)cn1 | 81
12 | O=C(Nc1ccccc1F)NC1CCN(c2ccnc(Nc3ccc(F)cc3)n2)CC1 [GSK1379800] | 29
13 | Cc1ccc(F)c(C(=O)Nc2cccc(-c3nn4ccccc4c3-c3ccnc(Nc4cccc(F)c4)n3)c2)c1F [GSK361061] | 94.5
14 | O=C(O)C(F)(F)F.O=C(O)C(F)(F)F.O=c1[nH]ccc2nc(N[C@@H]3CCCNC3)nc(Nc3ccc(S(=O)(=O)N4CCOCC4)cc3)c12 [GSK2177277] | 68
15 | CN1CCN(CCCNc2nccc(-c3c(-c4ccc(F)cc4)nn4cc(C(F)(F)F)ccc34)n2)CC1 [GW621581] | 33
16 | CSc1cccc2c(-c3ccncn3)c(-c3ccc(F)cc3)nn12 [GW514786] | 19
17 | O=C(Nc1cccc(-c2nn3ccccc3c2-c2ccnc(Nc3cccc(C(F)(F)F)c3)n2)c1)c1c(F)cccc1F [GSK292658] | 78
18 | COc1ccc(Nc2nccc(N3CCC(NC(=O)Nc4cccc(OC)c4)C3)n2)cc1 (centres unmarked) [GSK1379742] | 36
19 | Cc1cccc(NC(=O)Nc2ccc(Oc3ncnc4ccn(C)c34)cc2)c1 | 99.3
20 | O=C(NC1CCN(c2ccnc(Nc3ccc(F)cc3)n2)C1)c1cc2ccccc2s1 (centres unmarked) [GSK1379716] | 20
21 | O=c1[nH]cc(-c2ccc(N3CCOCC3)cc2)c2sc(-c3cn[nH]c3)cc12 [GSK2276055] | 0
22 | Nc1ncc(-c2cccnc2)c2scc(-c3ccc4c(c3)CCN4C(=O)Cc3ccccc3)c12 [GSK683281] | 47
23 | O=C(Nc1cccc(Oc2ccc3nc(NC(=O)C4CC4)cn3n2)c1)c1ccccc1C(F)(F)F | 99.7
24 | Cl.Cl.NCC(NCc1ccc(-c2ccnc3[nH]ccc23)s1)c1ccccc1 (centres unmarked) [GSK1321565] | 18
25 | COc1ccc(CNC(=O)NC2CCN(c3ccnc(Nc4ccc(F)cc4)n3)CC2)cc1 [GSK1379788] | 16
26 | CCn1c(-c2nonc2N)nc2c(C#CC(C)(C)O)nc(OC[C@H](N)c3ccccc3)cc21 [GSK943949] | 1
27 | CN(c1ccc(NC(=O)Nc2cc(C(F)(F)F)ccc2F)cc1)c1ccnc(Nc2ccc(S(N)(=O)=O)cc2)n1 [GW809893] | 98.3
28 | O=C(Nc1n[nH]c2nc(-c3ccc(O)cc3)ccc12)C1CC1 [SB-710363] | 16
29 | O=C(Nc1cccc(-c2nn3ccccc3c2-c2ccnc(Nc3cccc(F)c3)n2)c1)c1c(F)ccc(F)c1Cl [GSK357952] | 89

Row | SMILES | %Inh [%]
30 | Nc1ncnc2c1nc(-c1ccccc1)n2-c1ccccc1 [SKF-97293] | 9
31 | Cc1cccc(Nc2nc(N[C@H]3CCNC3)ncc2C(N)=O)c1.Cl [GSK2197149] | 24
32 | COc1cccc(C2=C(Nc3ccc(Cl)c(C(=O)O)c3)C(=O)NC2=O)c1 [SB-390769] | 25
33 | COc1cc(Nc2nccc(-c3c(-c4cccc(NC(=O)c5c(F)cccc5F)c4)nn4ccccc34)n2)cc(OC)c1OC [GSK323521] | 41
34 | CC(=O)Nc1nc2cnc(Nc3cc(NC(=O)c4cccc(C5(C#N)CC5)c4Cl)ccc3C)nc2s1 | 44
35 | c1ccc(Oc2ccc(Nc3ccnc4cc(-c5ccc(CNCCN6CCOCC6)o5)ccc34)cc2)nc1 [GW567145] | 3
36 | CNC(=O)c1ccccc1Nc1nc(Nc2ccc(N3CCOCC3)cc2)ncc1Cl.Cl [GSK1576028] | 89
37 | Cl.Cl.NCC(NC(=O)c1cc(-c2ccccc2)c(-c2ccnc3[nH]ccc23)s1)c1ccccc1 (centres unmarked) [GSK1321561] | 10
38 | Fc1ccc(-c2ncn(C3CCNCC3)c2-c2ccnc(Oc3ccc(-c4ccccc4)cc3)n2)cc1 [SB-245391] | 13
39 | Cn1cc(-c2ccc3c(c2)CCN3C(=O)Cc2cccc(F)c2)c2c(N)ncnc21 [GSK2603358] | 63
40 | COc1cc(Nc2nccc(N3CCC(NC(=O)c4cc5ccccc5s4)C3)n2)cc(OC)c1OC (centres unmarked) [GSK1379760] | 36
41 | CC(=O)N1CCN(c2ccc(Nc3nccc(-c4sc(C(C)C)nc4-c4cccc(NS(=O)(=O)c5cccc(Cl)c5)c4)n3)cn2)CC1 [GSK1660437] | 81
42 | COc1cc(Nc2ncc3c(C)nc(-c4cc5ccccc5[nH]4)n3n2)cc(OC)c1OC [GW869516] | 23
43 | CN1CCN(Cc2cccc(-c3ccc4c(Nc5ccc(Oc6ccccc6)cc5)ccnc4c3)c2)CC1 [GW578342] | 45
44 | Nc1ncc(-c2ccc3nccc(-c4ccncc4)c3c2)cc1S(=O)(=O)N1CCOCC1 [GSK1627798] | 22
45 | CN(C)S(=O)(=O)c1cc(-c2ccc3nccc(-c4cccc(S(N)(=O)=O)c4)c3c2)cnc1N [GSK1669921] | 25
46 | CCn1c(-c2nonc2N)nc2c(C#CC(C)(C)O)ncc(OCCCCN)c21.O=C(O)C(F)(F)F.O=C(O)C(F)(F)F [GSK507274] | 23
47 | Cc1ccc(C)c(NC(=O)NC2CCN(c3ccnc(Nc4ccc(F)cc4)n3)C2)c1 (centres unmarked) [GSK1379720] | 9
